This note sets out measurements from PubChem BioAssay (NCATS).

SMILES strings stand for the structures. Inconclusive results are not listed. Unmarked numbers belong to inactive results. Calls of active or inactive are those of the source. Calls come from the whole dose curve; as a rule, active = well fitted inhibition curve with a large enough effect; inconclusive = small, poorly fitted or top-dose-only effect; inactive = flat fitted curve, though single readings scatter.

Assay [1] can be described thus: Drug repurposing screens with cells derived from glioblastoma tumor samples (AID 1345199). Note: nearly all actives have a fitted effect of over 40% in size. The note with it: GBM patient neurospheres viability, ATP luminescence, 48 h. Put shortly:
(§1)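 Four patient lines of CD133+ GBM neurospheres were screened at several concentrations; hits were retested in those lines plus three slower-growing GBM lines, using 48-hour treatment and ATP-based viability.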

The next assay relates to astro (control astrocytes). Described as above. The settings on record: viability, ATP luminescence, 48 h; series mostly up to 45.9 µM. Put shortly: as §1
The mark [2] stands for this setting: at 45.9 µM (top of the series), tumour line B.
The mark [3] stands for this setting: at 45.9 µM (top of the series), tumour line D.
Setting [4] is: at 46 µM (top of the series), tumour line A.
Where [5] appears, read: at 46.1 µM (top of the series), tumour line C.
The mark [6] stands for this setting: at 20 µM (top of the series), tumour line C.
Setting [7] is: at 21.2 µM (top of the series), tumour line B.
Setting [8] is: at 21.2 µM (top of the series), tumour line D.
Where [9] appears, read: at 21.3 µM (top of the series), tumour line A.
% is set by controls: 0 for no effect and ±100 for the full control effect; potency is the fitted concentration of half-maximal effect.

Take `Nc1nc(=O)n([C@@H]2CS[C@H](CO)O2)cc1F`: the activity, negative = cell killing is -1.96% in assay [1] (setting [2]), -4.58% in assay [1] (setting [3]), -12.2% in assay [1] (setting [4]) and 2.71% in assay [1] (setting [5]). In the assay on astro, the Potency entry was “inactive”.
Regarding `CC(=O)Nc1c(I)c(C(=O)N[C@H]2C(O)O[C@H](CO)[C@@H](O)[C@@H]2O)c(I)c(N(C)C(C)=O)c1I` (stereo not given in full), the activity, negative = cell killing in assay [1] (setting [6]) was -5.11%; in assay [1] (setting [7]) it was -5.7%; in assay [1] (setting [8]), -16.2%; in assay [1] (setting [9]), -16.4%. For the same molecule, the Potency result with astro is “inactive”.
Regarding `CC(C)(CO)[C@@H](O)C(=O)NCCCC(=O)O`, the activity, negative = cell killing in assay [1] (setting [2]) is 2.97%; in assay [1] (setting [3]), -4.32%; in assay [1] (setting [4]), -3.96%; in assay [1] (setting [5]), -7.77%. Further, the Potency result in the assay with astro was “inactive”.
`CN[C@@H]1[C@H](O[C@H]2[C@H](O[C@H]3[C@H](O)[C@@H](O)[C@H](N=C(N)N)[C@@H](O)[C@@H]3N=C(N)N)O[C@@H](C)[C@]2(O)CO)O[C@@H](CO)[C@H](O)[C@H]1O`: the activity, negative = cell killing in assay [1] (setting [2]) was -12.7%; in assay [1] (setting [3]), -12.4%; in assay [1] (setting [4]), -5.62%; in assay [1] (setting [5]), -12.6%. Also, the Potency result in the assay on astro was “inactive”.
Turning to `OC/C=C/c1ccccc1`, the activity, negative = cell killing in assay [1] (setting [2]) is -6.23%; in assay [1] (setting [3]), -1.36%; in assay [1] (setting [4]), -12.3%; in assay [1] (setting [5]), 8.18%. Besides, in the assay on astro, the Potency entry was “inactive”.
With `CC(C)(C)CC(C)(C)c1cc(Cc2cc(C(C)(C)CC(C)(C)C)cc(-n3nc4ccccc4n3)c2O)c(O)c(-n2nc3ccccc3n2)c1`, the activity, negative = cell killing in assay [1] (setting [2]) is -3.94%; in assay [1] (setting [3]) it was -1.11%; in assay [1] (setting [4]), -36.5%; in assay [1] (setting [5]), -23.5%. Moreover, the Potency entry in the assay on astro is “inactive”.
In the same order, the values of `O=C(CO)[C@@H](O)[C@H](O)[C@@H](O)C(=O)O` are -4.69%, -4.84%, -22.3%, -9.16% and “inactive”.
For the molecule `Nc1nc(/C(=C/CC(=O)O)C(=O)N[C@@H]2C(=O)N3C(C(=O)O)=CCS[C@H]23)cs1`, the activity, negative = cell killing in assay [1] (setting [2]) is -0.0909%; in assay [1] (setting [3]), -11.4%; in assay [1] (setting [4]), 12.2%; in assay [1] (setting [5]), 20.6%. The Potency entry in the assay with astro is “inactive”.
Regarding `CC(C)[C@H](N)C(=O)OCC(CO)OCn1cnc2c(=O)[nH]c(N)nc21` (stereo not given in full), the activity, negative = cell killing was -16.2% in assay [1] (setting [2]), -11.6% in assay [1] (setting [3]), -27% in assay [1] (setting [4]) and -25.2% in assay [1] (setting [5]). Moreover, in the assay with astro, the Potency result is “inactive”.
For `CC(C)N1CCN(c2ccc(OC[C@H]3CO[C@](Cn4cncn4)(c4ccc(Cl)cc4Cl)O3)cc2)CC1`, in assay [1] (setting [6]), the activity, negative = cell killing was -6.28%. Besides, the results for the Potency in assay [1] (tumour line A), in assay [1] (tumour line B) and in assay [1] (tumour line D) were 2.51 µM (active), 14.1 µM (active) and 10 µM (active), respectively. In the assay with astro, the Potency entry is “inactive”.
For the molecule `CC[C@@H]1/C=C(\C)C[C@H](C)C[C@H](OC)[C@H]2O[C@@](O)(C(=O)C(=O)N3CCCC[C@H]3C(=O)O[C@H](/C(C)=C/[C@@H]3CC[C@@H](Cl)[C@H](OC)C3)[C@H](C)[C@@H](O)CC1=O)[C@H](C)C[C@@H]2OC`, the activity, negative = cell killing in assay [1] (setting [2]) was -7.85%; in assay [1] (setting [3]), -16.3%; in assay [1] (setting [4]), -14.1%; in assay [1] (setting [5]), -18.5%. Moreover, the Potency entry with astro is “inactive”.
For the molecule `CS(=O)(=O)OCC(O)C(O)COS(C)(=O)=O` (stereo not given), the activity, negative = cell killing was -10.6% in assay [1] (setting [2]), -10.3% in assay [1] (setting [3]), -29.4% in assay [1] (setting [4]) and -1.32% in assay [1] (setting [5]). Further, the Potency entry in the assay on astro is “inactive”.
In the same order, the values of `CC(C)c1ncc([N+](=O)[O-])n1C` are -8.02%, -13.9%, -13.9%, -14.5% and “inactive”.
In the same order, the values of `CN1C(=O)C[C@@H](C(=O)N[C@@H](Cc2cnc[nH]2)C(=O)N2CCC[C@H]2C(N)=O)NC1=O` are -7.31%, -5.42%, -26.4%, -16.9% and “inactive”.
For the molecule `COc1ccc(/C=C/C(=O)OCCC(C)C)cc1`, the activity, negative = cell killing is 1.41% in assay [1] (setting [2]), -11.4% in assay [1] (setting [3]), 4.4% in assay [1] (setting [4]) and -1.14% in assay [1] (setting [5]). Further, in the assay on astro, the Potency result was “inactive”.
Take `CC(C)CCCC(C)NC(C)C` (stereo not given): the activity, negative = cell killing in assay [1] (setting [2]) was -14.7%; in assay [1] (setting [3]) it was -20.7%; in assay [1] (setting [4]), -22.7%; in assay [1] (setting [5]) it was -7.93%. Moreover, the Potency entry in the assay with astro was “inactive”.
For `O=C(O)CCC/C=C\C[C@@H]1[C@@H](/C=C/[C@@H](O)COc2cccc(Cl)c2)[C@H](O)C[C@@H]1O`, in that order: -7.43%, 0.189%, -25.8%, -22.5% and “inactive”.
For `COc1ccc(C(=O)CCC(=O)O)c2ccccc12`, in that order: 0.841%, 1.24%, -50.8%, -26.3% and “inactive”.
For `FC(F)(F)C(F)(F)C(F)(F)C(F)(F)C(F)(F)F`, in that order: 3%, -24.7%, -8.67%, -13.9% and “inactive”.
On to `FC(F)OC(Cl)C(F)(F)F` (stereo not given), for which the activity, negative = cell killing is -4.99% in assay [1] (setting [2]), -20.2% in assay [1] (setting [3]), -34.3% in assay [1] (setting [4]) and -9.7% in assay [1] (setting [5]). For the same molecule, in the assay with astro, the Potency entry is “inactive”.
Take `CCN(CC)C(=S)S`: the activity, negative = cell killing in assay [1] (setting [2]) is -1.95%; in assay [1] (setting [3]) it was -9.18%; in assay [1] (setting [4]) it was -29.6%; in assay [1] (setting [5]), -13.5%. Also, the Potency result with astro was “inactive”.
As for `CC(C)(O/N=C(\C(=O)N[C@@H]1C(=O)N2C(C(=O)[O-])=C(C[n+]3ccccc3)CS[C@H]12)c1csc(N)n1)C(=O)O`, the activity, negative = cell killing was -8.81% in assay [1] (setting [6]), -13.9% in assay [1] (setting [7]), 1.29% in assay [1] (setting [8]) and -19.8% in assay [1] (setting [9]). In addition, the Potency result in the assay on astro was “inactive”.
